Results as given in ChEMBL document CHEMBL1157539, “Thousands of chemical starting points for antimalarial lead identification” (Nature, 2010).

Assays:
Type in all cases: functional
Plasmodium falciparum [1] = assay: GSK_TCMDC: Inhibition of Plasmodium falciparum 3D7 in whole red blood cells, using parasite LDH activity as an index of growth. Test compounds present at 2uM
Plasmodium falciparum [2] = assay: GSK_TCMDC: Inhibition of Plasmodium falciparum Dd2 in whole red blood cells, using parasite LDH activity as an index of growth. Test compounds present at 2uM
HepG2 = assay: GSK_TCMDC: Percent inhibition of human HepG2 cell line. Test compounds present at 10uM.

| Compound | Inhibition (Plasmodium falciparum [1]) | Inhibition (Plasmodium falciparum [2]) | Inhibition (HepG2) |
| --- | --- | --- | --- |
| Cc1ccc2c(N/N=C/c3ccccc3[N+](=O)[O-])cc(C)nc2c1 | 100% | 100% | 13% |
| Cc1ccc(CCC(C)NCC(O)c2cccc(Cl)c2)cc1 (stereo not given) | 97% | 97% | 2% |
| Cc1cccc2nc(-c3ccc(-c4ccc(NC(=O)Nc5cccc(C#N)c5)cc4)cc3)[nH]c12 | 100% | 100% | 28% |
| O=C(Nc1ccccc1)N(Cc1cccc(-c2ccc(CNC3CCCC3)cc2)c1)C1CCN(Cc2ccccc2)CC1.O=C(O)C(F)(F)F | 100% | 96% | 100% |
| O=C(O)C(F)(F)F.OCC1CCN(Cc2cccc(-c3ccc(-c4nc5cc(F)ccc5[nH]4)cc3)c2)CC1 | 100% | 86% | 11% |
| O=C(NCCN1CCCCC1)N1CCCN(c2ncnc3cc(-c4ccccc4)sc23)CC1.O=C(O)C(F)(F)F | 89% | 80% | 2% |
| COc1ccc2ncc(F)c(CCN3C[C@H](CNCc4cc(F)c5c(c4)NC(=O)CO5)[C@H](O)C3)c2n1.Cl | 94% | 23% | 3% |
| Cc1ccc(F)cc1-c1cc(N2CCCN(C(=O)c3ccc(Br)o3)CC2)ncn1 | 94% | 91% | 0% |
| COc1cc2nc(N3CCC(CNC(=O)c4ccc(-c5ccccc5)cc4)CC3)nc(N)c2cc1OC | 93% | 92% | 11% |
| Nc1ccc2[nH]cc(C3CCN(CC4CCN(C(=O)/C=C/c5ccc(Cl)c(Cl)c5)CC4)CC3)c2n1 | 99% | 97% | 53% |
| O=C(Nc1cc(F)cc(F)c1)N1CCOC(CCN2CCC(c3ccccc3)CC2)(c2ccc(Cl)c(Cl)c2)C1 (stereo not given) | 91% | 69% | 31% |
| CN(C)CCCSc1ccccc1NC(=O)C=Cc1ccccc1 | 85% | 0% | 0% |
| Cc1noc(C)c1C(=O)N1CCCC(c2[nH]c3c(C)cccc3c2-c2ccncc2)C1.Cl (stereo not given) | 100% | 100% | 16% |
| CC(C)CCN(Cc1cncn1Cc1cccc(C(F)(F)F)c1)C(=O)c1cncc(-c2ccccc2)c1 | 100% | 4% | 15% |
| CC1=C(C(=O)Nc2cc3cn[nH]c3cc2F)C(c2cccc(O)c2F)CC(=O)N1 (stereo not given) | 97% | 98% | 1% |
| N=C(N)Nc1nc(-c2cccc(NC(=O)NCCc3c[nH]c4ccc(OCc5ccccc5)cc34)c2)cs1 | 100% | 30% | 0% |
| CC(C)(C)C(C)(C)Cc1ccc(O)c(CN2CCN(c3ccccc3)CC2)c1 | 99% | 98% | 6% |
| Cc1cc(OCC(=O)Nc2ccc(-c3nc4ccccc4[nH]3)cc2)cc(C)c1Cl | 99% | 0% | 5% |
| O=C(Nc1cccc(-c2nn3ccccc3c2-c2ccnc(Nc3cccc(F)c3)n2)c1)c1c(F)ccc(F)c1F | 96% | 73% | 33% |
| O=C(CCCCCNC(=O)c1ccc(O)c(-c2ccc(Cl)c(Cl)c2)c1)NCCN1CCCCC1 | 93% | 1% | 0% |
| CC(C)N1CCC(N(Cc2ccc(-c3ccc(C(F)(F)F)cc3)cc2)C(=O)Cn2c(CCc3cccc(F)c3F)cc(=O)c3ccccc32)CC1.O=C(O)C(O)C(O)C(=O)O | 99% | 73% | 50% |
| CC1CCCC(NC(=O)CCOc2ccccc2)C1 (stereo not given) | 96% | 32% | 0% |
| CC(C)CCN1CCC(Oc2ccc(NC(=O)c3ccc(F)cc3)cc2Cl)CC1.O=C(O)C(F)(F)F | 98% | 88% | 33% |
| CS(=O)(=O)N(c1ccccc1)c1cc(C(=O)N[C@@H](Cc2ccccc2)[C@H](O)CNC2CC2)cc(N2CCCC2=O)c1 | 100% | 98% | 1% |
| Cc1cc(C(=O)Nc2ccc3c(c2)CCN3C2CCN(Cc3ccc4nsnc4c3)C2)no1 (stereo not given) | 90% | 94% | 0% |
| CN1CCN(c2ccc(Cl)cc2NC(=O)C2COc3ccccc3O2)CC1 (stereo not given) | 99% | 44% | 2% |
| O=C(NCC1CCC(C(=O)NCc2cccc3ccccc23)CC1)c1ccc(O)c(-c2ccc(Cl)c(Cl)c2)c1 (stereo not given) | 100% | 92% | 0% |
| CC(C)(C)c1cc(NC2CC2)nc(-c2ccccn2)n1 | 94% | 79% | 7% |
| Cc1nc(-c2ccc(-c3ccc(C(=O)Nc4ccc(Cl)c(N5CCN(C)CC5)c4)cc3)c(C)c2)no1 | 100% | 47% | 23% |
| CN(C)Cc1cccc2nc(-c3csc(Cc4cc(Cl)ccc4OCc4ccccc4)n3)[nH]c12 | 100% | 77% | 14% |
